Assay results taken from PubChem BioAssay AID2330 (Broad Institute, 2010).
In all, about 37,000 compounds went through this assay and about 2,800 (7.6%) were called active. Inconclusive results (about 1%) are left out. Cut-off read from the data, not from the text of the source: active = inhibition above about 80%; inconclusive = no clear call, values can overlap the other calls; inactive = below that. The list comes from a sample in which actives are over-represented; it also holds similar structures and randomly drawn compounds.

Assay: NOMO-1 AML cell viability reduction, primary screen, STK33 inhibitor project, CellTiter-Glo luminescence (AID 2330)
Conditions: NOMO-1 AML viability, 72 h, stronger effect = higher value, concentration not given here

SMILES	inhibition
C[C@@H]1CN([C@H](C)CO)C(=O)Cc2cc(NC(=O)Cn3cnnn3)ccc2O[C@H]1CN(C)Cc1ccc(C(F)(F)F)cc1	-4.05% (inactive)
O=C(CSc1nccc(=O)[nH]1)Nc1ccc([N+](=O)[O-])cc1	11.7% (inactive)
COc1ccc(NC(=O)Nc2ccc3c(c2)C(=O)N([C@@H](C)CO)C[C@@H](C)[C@H](CN(C)Cc2ccc(Cl)c(Cl)c2)O3)cc1	39.3% (inactive)
Cc1ccccc1OCC(=O)Nc1cc(-c2nc3ccccc3s2)c(Cl)cc1Cl	6.92% (inactive)
O=C(CSc1nnc(-c2ccncc2)n1-c1ccccc1)Nc1ccc(Cl)c(Cl)c1	33.8% (inactive)
Cc1ccc(S(=O)(=O)Nc2ccc3c(c2)C(=O)N([C@H](C)CO)C[C@H](C)[C@H](CN(C)Cc2ccc(Cl)c(Cl)c2)O3)cc1	91% (active)
CC1(C)CC[C@]2(C(=O)O)CC[C@]3(C)C(=CCC4[C@@]5(C)CC[C@H](OC6O[C@H](CO)[C@@H](O)[C@H](O[C@@H]7O[C@H](CO)[C@@H](O)[C@H](O)[C@H]7O)[C@H]6O)C(C)(C)C5CC[C@]43C)[C@@H]2C1 (stereo partly drawn)	119% (active)
C[C@H]1CN([C@@H](C)CO)C(=O)Cc2cc(NC(=O)Nc3cccc4ccccc34)ccc2O[C@H]1CN(C)CC1CC1	26.7% (inactive)
CCOC(=O)c1cnc2cc(C(F)(F)F)ccc2c1N1CCCCCC1	13.2% (inactive)
Cc1ccnc(NC(c2cccc([N+](=O)[O-])c2)c2ccc3ccc(C)nc3c2O)c1 (stereo not drawn)	101% (active)
C[C@@H]1CN([C@@H](C)CO)C(=O)c2cc(NS(=O)(=O)c3ccccc3)ccc2O[C@@H]1CN(C)Cc1ccc(C(=O)O)cc1	28.2% (inactive)
C[C@H](CO)N1C[C@H](C)[C@@H](CN(C)C(=O)Nc2ccccc2)Oc2c(NC(=O)CCCCCC(=O)Nc3ccccc3N)cccc2C1=O	21.7% (inactive)
Cc1ccc(S(=O)(=O)Nc2ccc3c(c2)C(=O)N([C@@H](C)CO)C[C@H](C)[C@@H](CN(C)S(=O)(=O)c2ccc(C)cc2)O3)cc1	-8.16% (inactive)
COc1ccc(NC(=O)N(C)C[C@H]2Oc3ccc(NC(=O)NC(C)C)cc3CC(=O)N([C@H](C)CO)C[C@H]2C)cc1	3.6% (inactive)
C[C@H]1CN([C@@H](C)CO)C(=O)c2cccc(NC(=O)CCCCCC(=O)Nc3ccccc3N)c2O[C@@H]1CN(C)S(=O)(=O)c1cn(C)cn1	5.62% (inactive)
COc1cccc2cc(C(=O)C3C(=O)C(=O)N(CCN4CCOCC4)C3c3ccc(F)cc3)oc12 (stereo not drawn)	-8.3% (inactive)
O=C(c1ccc(Cl)cc1)n1c(=O)oc2cc(Cl)ccc21	132% (active)
Cc1ccc(S(=O)(=O)N(C)C[C@@H]2Oc3ccc(NC(=O)Cn4cnnn4)cc3CC(=O)N([C@H](C)CO)C[C@H]2C)cc1	-11.1% (inactive)
C[C@H](CO)N1C[C@H](C)[C@H](CN(C)S(C)(=O)=O)Oc2c(NC(=O)c3ccc(-c4nccs4)cc3)cccc2C1=O	1.84% (inactive)
CC(C)c1ccc(OCC(O)Cn2cnc3ccccc32)cc1 (stereo not drawn)	52% (inactive)
Cc1ccc(S(=O)(=O)N(C)C[C@@H]2Oc3c(NC(=O)C4CCCCC4)cccc3C(=O)N([C@H](C)CO)C[C@H]2C)cc1	16.1% (inactive)
Cc1ccc(NC(=O)COc2ccccc2C)c([N+](=O)[O-])c1	-19.4% (inactive)
C[C@H]1CN([C@@H](C)CO)C(=O)c2cc(NS(=O)(=O)c3cn(C)cn3)ccc2O[C@H]1CN(C)CC1CCCCC1	0.874% (inactive)
CC(C)(C)c1ccc(Cn2c(=N)n(CC(=O)O)c3ccccc32)cc1	31% (inactive)
Nc1nnc(SCCN2C(=O)c3ccccc3S2(=O)=O)s1	32.8% (inactive)
C[C@@H]1CN([C@H](C)CO)C(=O)c2cccc(NS(=O)(=O)c3cn(C)cn3)c2O[C@@H]1CN(C)Cc1ccc(C(F)(F)F)cc1	-20.1% (inactive)

SMILES	inhibition
C[C@@H]1CN([C@H](C)CO)C(=O)c2cccc(NC(=O)Nc3cccc4ccccc34)c2O[C@@H]1CN(C)Cc1ccccc1	47.5% (inactive)
N#Cc1c(NC(=O)CCn2cnc3ccccc3c2=O)sc2c1CCCC2	27.7% (inactive)
COC(=O)C1=C[C@H](O[C@@H]2O[C@H](CO)[C@@H](O)[C@H](O)[C@H]2O)C[C@H]2[C@]3(C)C[C@@H](c4ccoc4)OC(=O)[C@H]3CC[C@@]12C	22.8% (inactive)
CC1(C)CC[C@@]2(C(=O)O)C(C1)C1=CCC3[C@@]4(C)CC[C@H](O)C(C)(C)C4CC[C@@]3(C)[C@]1(C)C[C@H]2O (stereo partly drawn)	108% (active)
C[C@H]1CN([C@@H](C)CO)C(=O)c2cc(NC(=O)c3ccncc3)ccc2O[C@H]1CN(C)Cc1ccc(C(=O)Nc2ccccc2N)cc1	107% (active)
Cc1ccnc(N)c1	6.37% (inactive)
C[C@H]1CN([C@@H](C)CO)C(=O)c2cc(NC(=O)Nc3cccc4ccccc34)ccc2O[C@@H]1CN(C)C	-2.04% (inactive)
COc1ccc(CN(C)C[C@H]2Oc3c(NC(=O)C4CCCCC4)cccc3C(=O)N([C@@H](C)CO)C[C@H]2C)cc1	2.14% (inactive)
Cc1noc(C)c1NC(=O)Nc1ccc2c(c1)CC(=O)N([C@@H](C)CO)C[C@H](C)[C@@H](CN(C)CC1CCCCC1)O2	46.5% (inactive)
C[C@H](CO)N1C[C@H](C)[C@@H](CN(C)Cc2ccc3c(c2)OCO3)Oc2ccc(NC(=O)Nc3ccc(F)cc3)cc2C1=O	-1.77% (inactive)
C[C@H]1CN([C@@H](C)CO)C(=O)Cc2cc(NC(=O)CCCCCC(=O)Nc3ccccc3N)ccc2O[C@@H]1CN(C)Cc1ccncc1	19.5% (inactive)
Cc1cccc(N(CC(=O)Nc2cccc([N+](=O)[O-])c2)S(C)(=O)=O)c1C	-1.91% (inactive)
Cc1noc(C)c1S(=O)(=O)Nc1ccc2c(c1)C(=O)N([C@@H](C)CO)C[C@H](C)[C@H](CN(C)Cc1ccc(C(=O)Nc3ccccc3N)cc1)O2	104% (active)
C[C@H](CO)N1C[C@H](C)[C@H](CN(C)CC2CC2)Oc2ccc(NS(=O)(=O)c3ccccc3)cc2CC1=O	20.8% (inactive)
COc1ccc(CN(C)C[C@H]2Oc3ccc(NS(=O)(=O)c4ccc(Cl)cc4)cc3CC(=O)N([C@@H](C)CO)C[C@H]2C)cc1	40.8% (inactive)
COC(=O)c1ccc(NC(=O)CSc2nc(-c3ccccc3)c(-c3ccccc3)[nH]2)cc1	102% (active)
Cn1nc(CC(=O)Nc2ccc3c(c2)oc2ccccc23)c2ccccc2c1=O	37.5% (inactive)
O=C(CSc1nnc(-c2ccncc2)n1-c1ccc(Cl)cc1)Nc1ccc(C(=O)O)cc1	-34.2% (inactive)
Cc1ccc(S(=O)(=O)N(C)C[C@H]2Oc3ccc(NC(=O)CCCCCC(=O)Nc4ccccc4N)cc3C(=O)N([C@H](C)CO)C[C@H]2C)cc1	19.8% (inactive)
C[C@@H]1CN([C@H](C)CO)C(=O)c2cccc(NC(=O)CCCCCC(=O)Nc3ccccc3N)c2O[C@@H]1CN(C)C(=O)Nc1ccccc1	7.63% (inactive)
Cc1noc(C)c1S(=O)(=O)Nc1cccc2c1O[C@H](CN(C)Cc1ccc(C(F)(F)F)cc1)[C@H](C)CN([C@@H](C)CO)C2=O	11.5% (inactive)
COc1ccc(C(C)=O)cc1CSc1nnc(-c2ccc(Br)cc2)n1-c1ccccc1	15.8% (inactive)
CCOc1ccc(NC(=O)C2CC(=O)n3c(nc4ccccc43)N2)cc1 (stereo not drawn)	2.2% (inactive)
Cn1nnc2cc(C(=O)N(CCO)c3ccccc3)ccc21	-5.36% (inactive)
O=C(CCn1cnc2ccccc2c1=O)Nc1cccc(C(F)(F)F)c1	-23.9% (inactive)
Cc1ccc(S(=O)(=O)Nc2cccc3c2O[C@H](CN(C)C(=O)Nc2ccc(C(F)(F)F)cc2)[C@@H](C)CN([C@@H](C)CO)C3=O)cc1	-0.901% (inactive)

SMILES	inhibition
C[C@H]1CN([C@@H](C)CO)C(=O)c2cccc(NS(C)(=O)=O)c2O[C@@H]1CN(C)C(=O)Nc1ccc(F)cc1	-0.485% (inactive)
CC(C)(C)c1ccc(OCC(=O)NCc2ccccn2)c(Br)c1	43.9% (inactive)
CC(C)NC(=O)N(C)C[C@H]1Oc2ccc(NC(=O)Cn3cnnn3)cc2CC(=O)N([C@H](C)CO)C[C@H]1C	36.1% (inactive)
C[C@@H]1CN([C@H](C)CO)C(=O)Cc2cc(NC(=O)Nc3ccc(C(F)(F)F)cc3)ccc2O[C@H]1CN(C)Cc1ccc(-c2ccccc2)cc1	128% (active)
Cc1ccc([N+](=O)[O-])cc1N(CC(=O)Nc1ccc(Cl)c(C(F)(F)F)c1)S(C)(=O)=O	67.2% (inactive)
Oc1c(Cl)cc(Cl)cc1C1Nc2cc(C(F)(F)F)ccc2-n2cccc21 (stereo not drawn)	114% (active)
Cc1ccc(S(=O)(=O)N(C)C[C@H]2OCCCC[C@@H](C)Oc3ccc(NS(C)(=O)=O)cc3C(=O)N([C@H](C)CO)C[C@@H]2C)cc1	20.5% (inactive)
C[C@H]1CN([C@@H](C)CO)C(=O)Cc2cc(NC(=O)Nc3ccc4c(c3)OCO4)ccc2O[C@H]1CN(C)Cc1ccc(C(=O)Nc2ccccc2N)cc1	127% (active)
CCn1c(SCC(=O)Nc2sc3c(c2C#N)CCCC3)nnc1-c1ccccc1O	-7.99% (inactive)
CC(C)(C)c1ccc(OCC(=O)Nc2cccc(NC(=O)c3ccccc3)c2)cc1	25.3% (inactive)
C[C@@H]1CN([C@@H](C)CO)C(=O)c2cccc(NS(=O)(=O)c3cccs3)c2O[C@H]1CN(C)Cc1ccncc1	-14.5% (inactive)
COc1ccc(NC(=O)Nc2cccc3c2O[C@H](CN(C)S(=O)(=O)c2cccs2)[C@H](C)CN([C@@H](C)CO)C3=O)cc1	34.9% (inactive)
C[C@@H]1CN([C@@H](C)CO)C(=O)c2cc(NC(=O)c3ccncc3)ccc2O[C@@H]1CN(C)Cc1ccncc1	-12.5% (inactive)
C[C@@H]1CN([C@H](C)CO)C(=O)c2cccc(NC(=O)NC3CCCCC3)c2O[C@H]1CN(C)Cc1ccc(C(F)(F)F)cc1	101% (active)
COc1ccc(OC)c(S(=O)(=O)N(C)CC(=O)Nc2cccc(Cl)c2C)c1	-0.499% (inactive)
Cc1ccc(S(=O)(=O)Nc2ccc3c(c2)C(=O)N([C@@H](C)CO)C[C@@H](C)[C@H](CN(C)Cc2ccc(C(=O)O)cc2)O3)cc1	2.99% (inactive)
C[C@H](CO)N1C[C@H](C)[C@H](CN(C)Cc2ccc(C(=O)Nc3ccccc3N)cc2)Oc2ccc(NC(=O)Nc3ccccc3)cc2CC1=O	141% (active)
C[C@H](CO)N1C[C@H](C)[C@@H](CN(C)Cc2ccccc2)Oc2c(NC(=O)CCCCCC(=O)Nc3ccccc3N)cccc2C1=O	126% (active)
C[C@@H]1CN([C@H](C)CO)C(=O)c2cccc(NC(=O)Nc3ccccc3)c2O[C@H]1CN(C)Cc1ccccc1	75.5% (inactive)
C[C@H](CO)N1C[C@H](C)[C@H](CN(C)Cc2ccc(C(F)(F)F)cc2)Oc2ccc(NS(=O)(=O)c3ccc(Cl)cc3)cc2C1=O	58.5% (inactive)
Cc1cc(C(=O)Nc2cccc3c2O[C@@H](CN(C)Cc2ccc(C(=O)Nc4ccccc4N)cc2)[C@H](C)CN([C@@H](C)CO)C3=O)n(C)n1	89.1% (active)
C[C@@H]1CN([C@H](C)CO)C(=O)Cc2cc(NC(=O)Nc3ccc4c(c3)OCO4)ccc2O[C@@H]1CN(C)Cc1ccc(C(=O)Nc2ccccc2N)cc1	96.7% (active)
Cc1noc(C)c1S(=O)(=O)Nc1ccc2c(c1)CC(=O)N([C@@H](C)CO)C[C@@H](C)[C@@H](CN(C)C(=O)Nc1ccc(C(F)(F)F)cc1)O2	14.7% (inactive)
O=C(NCc1ccccn1)C(=O)Nc1cccc(Cl)c1Cl	-11.7% (inactive)
C=C1CCC(C)C(C)(CCC2=CC(OC)OC2=O)C/C=C\C=C\1C(=O)O (stereo not drawn)	9.74% (inactive)
COc1cc(C2OC(c3cc(OC)c(OC)c(OC)c3)C(C)C2C)cc(OC)c1OC (stereo not drawn)	7.55% (inactive)
